Source: the supplement of paper PMC3334620
In all, about 33,000 sequences were measured (“E-score (-0.5 to 0.5)”: median about -0.0059, highest 2% from about 0.26 on). The entries come from a sample that favours the highest values as a whole.

Biological target: T1, Cin5 (UniProt P40917)
T1 sequence: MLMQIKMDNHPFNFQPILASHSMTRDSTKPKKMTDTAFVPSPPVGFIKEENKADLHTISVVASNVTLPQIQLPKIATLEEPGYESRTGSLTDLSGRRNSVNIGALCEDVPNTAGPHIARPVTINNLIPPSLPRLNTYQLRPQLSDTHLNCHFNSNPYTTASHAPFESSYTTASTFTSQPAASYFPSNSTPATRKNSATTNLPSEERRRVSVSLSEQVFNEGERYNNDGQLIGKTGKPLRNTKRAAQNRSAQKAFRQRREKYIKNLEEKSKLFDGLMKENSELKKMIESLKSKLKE
Assay: PBM E-score (8-mer binding enrichment) (E-score (-0.5 to 0.5)); higher = stronger / more preferred TF binding
Conditions: protein concentration: 100 nM; construct: GST-full length
Outline: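 Full-length yeast transcription factors or their DNA-binding domains, GST-tagged and expressed with PURExpress, were applied at about 100-200 nM to universal all-10-mer Agilent arrays. These arrays had been made double-stranded by primer extension on fresh or once-stripped slides. Detection used fluorescent anti-GST, normalisation used masliner, and E-scores for ungapped eight-base words pooled with reverse complements came from the Universal PBM Analysis Suite.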

Sequence	PBM E-score
GAAGATTA	0.197
GATAAATA	0.245
CACATGTG	-0.00999
GATAATCA	0.159
AACGTAAC	0.217
AACCCATT	0.114
ATCGGTGA	0.103
AATTATGG	0.156
GTTGATTA	0.268
ATAACATC	0.189
AATACTAT	0.214
TATCAACA	0.108
TATAATCA	0.342
ATGCATCG	0.098
ACTTACGA	0.207
GAATAACA	0.26
AATTACGT	0.278
ATCTATTA	0.321
ACCTAGAC	-0.126
ATATTGAT	0.249
ATACAATC	0.162
CCTATTAC	0.0787

Sequence	PBM E-score
GATGTCAA	0.0458
ACCAATTA	0.266
AGTACGAA	0.167
TACAAATA	0.239
GCTATTAA	0.0303
TAAAAATA	0.152
CATCTGCC	-0.0681
ATAATCGA	0.178
AAATAGAG	-0.0761
AGTAGATC	-0.0135
TATTACGA	0.257
ATTATAAT	0.265
ATACAATA	0.278
ATACTAAC	0.166
ATTCCGCA	-0.0146
ATCCCGCA	0.135
GCTACATA	0.0756
ATGTACAA	0.0216
CCGTGTAC	0.102
TAATAACA	0.146
TGACATCA	0.356
GCTCTTCA	-0.157

Sequence	PBM E-score
CAAGCAGA	0.0983
AACACTGA	0.271
GTGCAAAA	-0.037
ACTTAATA	0.26
CTTACTTA	0.25
AAGACCCG	-0.133
CTAATACC	0.104
AACGTAAT	0.421
GACGCTTA	-0.059
GCTTCTAA	-0.109
ATCGGAAC	0.267
CCCTATTA	-0.0143
AAATTCAT	0.0992
CATGGGGA	-0.0804
GAACTGGC	-0.125
ATATAGTC	0.258
GGACGTCA	0.0529
CCATAATA	0.226
CATACGTA	0.242
GCATTCCA	-0.196
CTGTGACC	0.0399
AGGAACGA	-0.244

Sequence	PBM E-score
CTTAGTAA	0.392
AATAACAC	0.247
CCATAAGC	0.215
AATGTAAG	0.319
AGACAGAC	0.192
CAGGGCGC	-0.0291
AGTGAGTG	-0.0867
GAGAACAA	0.269
AAAATGGT	0.216
CTAACTAA	0.15
ACTACTAC	0.00444
AATGCAAG	0.00342
AACGCGAT	0.0765
CTTACCAC	0.0364
CGCAACTC	0.103
ATATATTC	0.248
TACAATCA	0.152
ATCTCGCA	0.00313
AGACAATA	0.279
CACGTTGA	-0.095
CGCTTAGC	-0.0166
CTTGTTAA	-0.0283

Sequence	PBM E-score
GGCCAGGA	-0.0739
ACACCTCG	0.0498
CGTTCAAA	-0.0884
TAATATAA	0.355
ATGCTTTA	-0.0364
CTCGCTTA	0.346
ATGATTAG	0.223
CCAATATA	0.0434
CTCGCAAA	-0.0438
ACGGCAAG	-0.0312
CCCTAAGC	-0.145
CAGCATGC	-0.0241
AACTAGGT	0.118
AGTTTTTG	0.107
AGGAACAA	-0.0886
ACCATTCA	0.0437
TCTTCCCA	-0.177
TAATACTA	0.372
CATTATCG	0.0028
ATAAGAAT	0.224
CGTTTCTA	-0.00786
